Shown are actives, neighbours in structure and some others; about 6.3% of the full set was active somewhere.
TIM10 inh: growth inhibitors of isogenic TIM10 control yeast, primary screen, counter-screen for tim10-1 yeast inhibitor project, luminescence, uHTS; S. cerevisiae TIM10 strain growth, BacTiter-Glo luminescence, 24 h; inhibition, % at 10 µM; 330,000 compounds, 1.4% hits;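 active = inhibition of 40% or more at the single tested concentration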;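 also: wild-type TIM10 isogenic control strain grown at permissive 25 °C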
tim23-1 inh: growth inhibitors of tim23-1 mutant yeast, primary screen, luminescence, uHTS | S. cerevisiae tim23-1 growth, BacTiter-Glo luminescence, 24 h | inhibition, % at 20 µM | 330,000 compounds, 1.3% hits;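 active = growth inhibition of the mutant yeast at or above 50%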;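 also: temperature-sensitive mutant grown at 25 °C; plate controls were DMSO-treated mutant yeast for no effect and medium wells lacking yeast for full effect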
tim10-1 inh: growth inhibitors of tim10-1 mutant yeast, primary screen, luminescence, uHTS; S. cerevisiae tim10-1 ts strain growth, BacTiter-Glo, 24 h; inhibition, % at 20 µM; 330,000 compounds, 2.2% hits; AID 463190, 2010;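 active = inhibition of at least 40%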;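 also: mutant grown at 25 °C; 0% = DMSO wells with yeast and 100% = wells holding no yeast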
Mdm2 MdmX PPI: inhibitors of human Mdm2-MdmX association, primary screen, cell-based, luminescence, split luciferase, SaOS-2, uHTS; Protein Mdm4 (Homo sapiens) + E3 ubiquitin-protein ligase Mdm2 (Homo sapiens), …; SaOS-2 split-luciferase Mdm2/MdmX complementation; inhibition, % at 8 µM; 330,000 compounds, 3% hits; AID 485346, 2010;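 active = inhibition of at least 50% at 8 µM in the primary screen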
Target sequence (O15151 whole entry, looked up): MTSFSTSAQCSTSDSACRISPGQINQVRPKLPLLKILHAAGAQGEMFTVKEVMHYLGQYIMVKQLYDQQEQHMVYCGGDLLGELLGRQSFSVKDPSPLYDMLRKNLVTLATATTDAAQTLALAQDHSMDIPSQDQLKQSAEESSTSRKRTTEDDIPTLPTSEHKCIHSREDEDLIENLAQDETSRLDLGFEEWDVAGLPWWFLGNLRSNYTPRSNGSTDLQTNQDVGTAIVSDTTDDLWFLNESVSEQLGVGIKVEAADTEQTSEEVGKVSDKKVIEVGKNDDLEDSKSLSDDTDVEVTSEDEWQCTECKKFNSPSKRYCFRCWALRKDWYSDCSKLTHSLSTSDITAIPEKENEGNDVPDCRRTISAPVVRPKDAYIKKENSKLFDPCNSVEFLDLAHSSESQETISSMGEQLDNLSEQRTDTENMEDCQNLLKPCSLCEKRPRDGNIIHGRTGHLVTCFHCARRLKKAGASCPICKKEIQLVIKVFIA
Target sequence (Q00987 whole entry, looked up): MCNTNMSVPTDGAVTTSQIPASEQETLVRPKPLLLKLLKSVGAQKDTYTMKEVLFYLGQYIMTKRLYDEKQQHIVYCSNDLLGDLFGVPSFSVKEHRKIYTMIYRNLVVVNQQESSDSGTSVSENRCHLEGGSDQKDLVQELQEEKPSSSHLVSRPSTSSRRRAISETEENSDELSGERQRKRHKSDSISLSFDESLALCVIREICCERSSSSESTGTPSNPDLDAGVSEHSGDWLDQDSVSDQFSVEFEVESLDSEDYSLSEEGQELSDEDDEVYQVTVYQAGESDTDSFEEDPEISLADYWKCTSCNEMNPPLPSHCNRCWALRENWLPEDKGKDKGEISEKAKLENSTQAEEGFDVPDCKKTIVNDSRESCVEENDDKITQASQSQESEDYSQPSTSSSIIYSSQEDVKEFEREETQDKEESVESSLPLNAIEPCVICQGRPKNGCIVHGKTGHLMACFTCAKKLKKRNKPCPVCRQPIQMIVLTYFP
MPTP block: mitochondrial permeability transition pore inhibitors, primary screen, biochemical, isolated mouse mitochondria, absorbance; Ca2+ swelling absorbance, 30 min; inhibition, % at 10 µM; 360,000 compounds, 1.4% hits; AID 602449, 2012;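 active = inhibition of 50% or more, scaled per plate between neutral and stimulator controls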;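 also: 0% = DMSO wells given calcium and 100% = 1 mM EGTA wells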
tim10-1 conf: growth inhibitors of tim10-1 mutant yeast, confirmation, single concentration, luminescence, S. cerevisiae; shares compounds with tim10-1 inh; S. cerevisiae tim10-1 ts strain growth, BacTiter-Glo, 24 h; inhibition, % at 20 µM; 7,400 compounds, 56% hits;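 active = inhibition of yeast growth at or above a set limit in either of two repeat tests at 20 µM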;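 also: tim10-1 mutant grown at permissive 25 °C to find synthetic lethal compounds; 0% = DMSO yeast wells and 100% = medium wells without yeast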
An asterisk follows results filed as active; x = not tested or not shown.

SMILES | TIM10 inh | tim23-1 inh | tim10-1 inh | Mdm2 MdmX PPI | MPTP block | tim10-1 conf
Cc1ccccc1OCC(=O)NNC(=S)NC(=O)c1ccccc1[N+](=O)[O-] | 15.3 | 33.9 | 42.0* | 37.2 | 2.8 | 25.1
O=C([C@H]1O[C@@H](n2ccc(=O)[nH]c2=O)[C@H](O)[C@@H]1O)N(CCC1=CCCCC1)CC1CC1 | x | x | x | x | -1.8 | x
CN(Cc1ccccc1)Cc1c(O)ccc2ccccc12 | 2.7 | 12.3 | 5.2 | 13.3 | -0.3 | x
Fc1ccccc1-c1nc(NCCCN2CCOCC2)c2ccccc2n1 | -6.3 | 7.0 | 9.1 | 4.2 | 0.4 | x
Fc1ccccc1CNc1cc(Cl)cc(Cl)c1 | 20.3 | 26.1 | 59.0* | 10.3 | 10.5 | 65.5*
CC1=C(C(=O)Nc2cccc(C(=O)NC3CCCC(C)C3C)c2)SCCO1 (stereo unspecified) | 5.1 | 40.1 | 49.3* | 25.5 | -1.1 | 9.6
CCCCN1CC(COCc2ccccc2)Oc2cccc(OCc3ccc(OC)cc3)c2S1(=O)=O (stereo unspecified) | x | x | x | x | 0.3 | x
O=C(c1cccc(S(=O)(=O)NCc2ccccc2)c1)N1CCN(c2ccccc2Cl)CC1 | x | x | x | x | -1.1 | x
CCOC(=O)/C(=C/c1ccc(Cl)cc1)NC(=O)c1ccco1 | -7.3 | 28.7 | 40.5* | 12.2 | 0.2 | 17.6
Cc1ccc(C(=O)NCCC2=CCCCC2)cc1S(=O)(=O)N1CCCCC1 | 6.3 | 38.9 | 41.0* | -9.8 | 0.3 | 26.5
COC(=O)c1sccc1NC(=O)c1c(-c2ccccc2)noc1C | -0.3 | 11.5 | 7.2 | 14.2 | -1.3 | x
CCn1c(=O)cc(SCC(=O)N2CCN(C3CCCCC3)CC2)c2ccccc21 | 2.6 | 12.9 | -1.5 | 41.0 | -1.5 | x
Nc1ccn([C@@H]2O[C@H](C(=O)N3CCCN(Cc4ccccc4F)CC3)[C@@H](O)[C@H]2O)c(=O)n1 | x | x | x | x | 0.2 | x
CC1=CC(C)(C)N2C(=O)C3(SCC(=O)N3c3ccc(O)cc3)c3cc(C)cc1c32 (stereo unspecified) | 22.7 | 27.3 | 42.7* | 18.4 | 10.3 | 19.8
O=P(OC1CCCCC1)(OC1CCCCC1)C(O)c1c(Cl)cccc1Cl (stereo unspecified) | 34.3 | 43.1 | 42.7* | 20.8 | 4.3 | 22.9
CCn1c(-c2cc(-c3cccc(OC)c3)nc3ccccc23)n[nH]c1=S | 36.6 | 39.3 | 42.7* | 5.8 | 1.3 | 23.5
COc1ccc(S(=O)(=O)N2CCN(c3ccccc3OC)CC2)cc1 | 9.1 | 39.6 | 43.4* | 16.0 | 0.5 | 34.5*
CCOC1=C2CN(S(=O)(=O)c3ccc(C)cc3)CC[C@@H]2N(S(=O)(=O)c2ccc(C)cc2)[C@H](c2ccccc2)C1 | x | x | x | x | 1.8 | x
Cn1cc(Cl)c(C(=O)Nc2nc3ccc(Cl)cc3s2)n1 | -3.8 | 1.5 | -1.5 | -20.0 | -1.1 | x
Cc1ccc(/C=C/C(=O)N2CC(C)CC(C)C2)o1 (stereo unspecified) | 18.6 | 30.7 | 43.4* | -13.5 | 0.1 | 31.1
Cc1cc(/C=C2\SC(=S)N(Cc3ccco3)C2=O)c(C)n1-c1cccnc1 | x | x | x | x | 6.9 | x
CCOC(=O)C1(C)CCCCN1C(=O)c1ccoc1 (stereo unspecified) | x | x | x | x | 1.9 | x
COC(=O)c1cccnc1-n1c(=O)c2cccnc2n(Cc2ccc(Cl)cc2)c1=O | 37.8 | 45.1 | 49.0* | 1.0 | 1.1 | 36.8*
CCOC(=O)c1cc(-c2ccc(F)cc2)nc2c1c(=O)[nH]c(=O)n2Cc1ccccc1 | 2.7 | -14.4 | 1.8 | 28.0 | -0.9 | x
CCOC(=O)[C@]12CCCC=C1N(CCc1ccc(OC)c(OC)c1)C(=O)[C@H](CC(=O)NCC13CC4CC(CC(C4)C1)C3)C2 | x | x | x | x | 0.9 | x
COc1cc(/C=C2/CCc3ccccc3C2=O)cc(OC)c1OC | 39.6 | 41.9 | 40.7* | 45.4 | 2.4 | 29.2
C/C(CCC12CC3CC(CC(C3)C1)C2)=N\NC(N)=S | 4.0 | 44.8 | 57.8* | 31.2 | -0.2 | -10.9
Cc1c(C(=O)NC2CC2)oc2ccc(S(=O)(=O)N3CCCCCC3)cc12 | 26.5 | 46.2 | 48.8* | -9.0 | 1.2 | 38.0*
CCCN(CC1CC1)C(=S)Nc1ccc(Oc2ccccc2)cc1 | 26.6 | 43.7 | 17.2 | -32.0 | 47.2 | x
COC1CC(=O)C2OC(c3ccccc3)OCC2O1 (stereo unspecified) | x | x | x | x | 0.2 | x
